Data published in PubChem BioAssay (NCI).
About 79,000 compounds went through this panel and 15% of them were active in at least one assay; those are over-represented in the sample as a whole. Unmarked numbers belong to inactive results. The source made the active and inactive calls. No stated cut-off is given here; in the data, active means growth inhibition above about 70%; inactive means the rest.

How the values were obtained:
[1] = NCI Yeast Anticancer Drug Screen. Data for the rad52 strain (AID 147);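 further: 0% = growth of vehicle-treated control cultures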; conditions: S. cerevisiae rad52 mutant growth inhibition, hits give high values
Method in brief: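 The repair-mutant yeast strain was incubated with compounds, then growth was read and inhibition derived relative to vehicle.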

[2] = NCI Yeast Anticancer Drug Screen. Data for the wt1 strain (AID 149);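 further: 0% = growth of vehicle-treated wt1 cultures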; conditions: S. cerevisiae wt1 strain (SPY 50644) growth inhibition, hits give high values
Method in brief: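 Yeast wt1 strain exposed to compounds; growth inhibition measured relative to vehicle-treated controls.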

[3] = NCI Yeast Anticancer Drug Screen. Data for the rad50EPP+ strain (AID 151);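 further: 0% = growth of vehicle-treated control cultures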; conditions: S. cerevisiae rad50 mutant strain, hits give high values
Method in brief: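 Vehicle-normalised growth inhibition; rad50EPP+ yeast strain, altered in DNA damage repair, compound-treated.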

[4] = NCI Yeast Anticancer Drug Screen. Data for the mgt1 strain (AID 153); conditions: S. cerevisiae mgt1 mutant growth inhibition, hits give high values
Method in brief: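 Vehicle-normalized growth inhibition is determined in mgt1 yeast, a strain selected for a defined alteration in DNA repair or cell cycle control.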

[5] = NCI Yeast Anticancer Drug Screen. Data for the rad50 strain (AID 155);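 further: 0% = growth of vehicle-only cultures of the same strain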; conditions: S. cerevisiae rad50 strain growth inhibition, hits give high values
Method in brief: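 Yeast carrying a defined DNA repair defect were exposed to test compounds, and growth was compared with vehicle-treated controls to give percent inhibition.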

[6] = NCI Yeast Anticancer Drug Screen. Data for the mec2-1 strain (AID 157); conditions: S. cerevisiae mec2-1 strain, hits give high values
Method in brief: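 Mutant yeast (mec2-1) grown with compound; growth inhibition relative to vehicle control reported.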

[7] = NCI Yeast Anticancer Drug Screen. Data for the rad14 strain (AID 159);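 further: 0% = growth of vehicle-treated control cultures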; conditions: S. cerevisiae rad14 strain growth inhibition, hits give high values
Method in brief: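 Yeast cells carrying a defined DNA-repair defect were exposed to compounds, and growth inhibition was calculated relative to vehicle-treated control cultures.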

[8] = NCI Yeast Anticancer Drug Screen. Data for the sgs1 mgt1 strain (AID 161);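 further: 0% = growth of cultures given vehicle only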; conditions: S. cerevisiae sgs1 mgt1 strain, hits give high values
Method in brief: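 Growth of a repair-deficient yeast mutant was monitored after compound treatment and expressed as inhibition relative to vehicle-treated cultures.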

[9] = NCI Yeast Anticancer Drug Screen. Data for the CLN2oe strain (AID 163);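 further: 0% = growth of vehicle-only control cultures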; conditions: S. cerevisiae CLN2oe strain, hits give high values
Method in brief: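 Compounds are applied to yeast harbouring a defined cell-cycle control change; reduced growth compared with vehicle-treated controls gives the value.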

[10] = NCI Yeast Anticancer Drug Screen. Data for the cln2 rad14 strain (AID 165);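 further: 0% = growth equal to vehicle treated cultures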; conditions: S. cerevisiae cln2 rad14 strain, hits give high values
Method in brief: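 Readout is yeast growth inhibition versus vehicle-treated controls, using a strain with cln2 and rad14 alterations exposed to compound.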

[11] = NCI Yeast Anticancer Drug Screen. Data for the bub3 strain (AID 167); conditions: S. cerevisiae bub3 mutant strain, hits give high values
Method in brief: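 Compounds were applied to a genetically altered yeast strain carrying a cell-cycle control defect. Growth inhibition was scored against vehicle-treated controls.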

[12] = NCI Yeast Anticancer Drug Screen. Data for the wt2 strain (AID 169);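 further: 0% = growth of vehicle-treated yeast cultures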; conditions: S. cerevisiae wt2 strain growth inhibition, hits give high values
Method in brief: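 Against vehicle-treated controls, the growth of yeast exposed to each compound was compared, and the inhibition was recorded.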

[13] = NCI Yeast Anticancer Drug Screen. Data for the mlh1 strain (AID 171);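 further: 0% = growth of vehicle-treated control cultures of the same strain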; conditions: S. cerevisiae mlh1 strain growth inhibition, hits give high values
Method in brief: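 Measured: yeast growth. Reference: vehicle-treated controls. Organism: strain with a defined alteration affecting DNA damage repair or cell cycle control, treated with compound.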

[14] = NCI Yeast Anticancer Drug Screen. Data for the sgs1 strain (AID 173);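 further: 0% = growth of vehicle-only control cultures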; conditions: S. cerevisiae sgs1 mutant, hits give high values
Method in brief: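 Each compound was added to cultures of the altered yeast strain. Growth was recorded, and inhibition was derived by comparison with vehicle controls.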

[15] = NCI Yeast Anticancer Drug Screen. Data for the mlh1 rad18 strain (AID 175); conditions: S. cerevisiae mlh1 rad18 strain growth inhibition, hits give high values
Method in brief: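 Genetically defined yeast (DNA repair-deficient) exposed to compounds; growth inhibition determined relative to vehicle.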

[16] = NCI Yeast Anticancer Drug Screen. Data for the rad18 strain (AID 177); conditions: S. cerevisiae rad18 mutant growth inhibition, hits give high values
Method in brief: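 Vehicle-treated cultures served as the baseline for scoring compound-induced growth inhibition in DNA-repair-mutant yeast.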

[17] = at 5.0 µM (retest, dose inferred, filed as 0.5)
[18] = at 50.0 µM (retest, dose inferred, filed as 5.0)

CCN(CC)CCN(C)CCc1ccc(Br)cc1
growth inhibition ([1]; at 1.2 µM): 12% | growth inhibition ([1]; at 3.7 µM): 19% | growth inhibition ([1]; at 11.0 µM): 37% | growth inhibition ([1]; at 33.0 µM): 48% | growth inhibition ([1]; at 100.0 µM): 91% (active) | growth inhibition ([2]; at 1.2 µM): 5% | growth inhibition ([2]; at 3.7 µM): 11% | growth inhibition ([2]; at 11.0 µM): 19% | growth inhibition ([2]; at 33.0 µM): 32% | growth inhibition ([2]; at 100.0 µM): 83% (active) | growth inhibition ([3]; at 1.2 µM): -3% | growth inhibition ([3]; at 3.7 µM): -3% | growth inhibition ([3]; at 11.0 µM): -2% | growth inhibition ([3]; at 33.0 µM): -2% | growth inhibition ([3]; at 100.0 µM): -3% | growth inhibition ([4]; at 1.2 µM): 5% | growth inhibition ([4]; at 3.7 µM): 10% | growth inhibition ([4]; at 11.0 µM): 40% | growth inhibition ([4]; at 33.0 µM): 84% (active) | growth inhibition ([4]; at 100.0 µM): 96% (active) | growth inhibition ([5]; at 1.2 µM): 7% | growth inhibition ([5]; at 3.7 µM): 10% | growth inhibition [5, 17]: -6% | growth inhibition ([5]; at 11.0 µM): 20% | growth inhibition ([5]; at 33.0 µM): 50% | growth inhibition [5, 18]: 11% | growth inhibition ([5]; at 50.0 µM): 31.8% | growth inhibition ([5]; at 100.0 µM): 85% (active) | growth inhibition ([6]; at 1.2 µM): 10% | growth inhibition ([6]; at 3.7 µM): 17% | growth inhibition [6, 17]: 8% | growth inhibition ([6]; at 11.0 µM): 26% | growth inhibition ([6]; at 33.0 µM): 43% | growth inhibition [6, 18]: 26% | growth inhibition ([6]; at 50.0 µM): 33.6% | growth inhibition ([6]; at 100.0 µM): 78% (active) | growth inhibition ([7]; at 1.2 µM): 15% | growth inhibition ([7]; at 3.7 µM): 36% | growth inhibition ([7]; at 11.0 µM): 57% | growth inhibition ([7]; at 33.0 µM): 87% (active) | growth inhibition ([7]; at 100.0 µM): 97% (active) | growth inhibition [8, 17]: 5% | growth inhibition [8, 18]: 41% | growth inhibition ([8]; at 50.0 µM): 68.4% | growth inhibition ([9]; at 1.2 µM): 11% | growth inhibition ([9]; at 3.7 µM): 15% | growth inhibition ([9]; at 11.0 µM): 35% | growth inhibition ([9]; at 33.0 µM): 64% | growth inhibition ([9]; at 100.0 µM): 89% (active) | growth inhibition [10, 17]: 10% | growth inhibition [10, 18]: 52% | growth inhibition ([10]; at 50.0 µM): 53.4% | growth inhibition ([11]; at 1.2 µM): 10% | growth inhibition ([11]; at 3.7 µM): 16% | growth inhibition [11, 17]: 13% | growth inhibition ([11]; at 11.0 µM): 35% | growth inhibition ([11]; at 33.0 µM): 67% | growth inhibition [11, 18]: 21% | growth inhibition ([11]; at 50.0 µM): 53.5% | growth inhibition ([11]; at 100.0 µM): 84% (active) | growth inhibition ([12]; at 1.2 µM): 6% | growth inhibition ([12]; at 3.7 µM): 11% | growth inhibition ([12]; at 11.0 µM): 33% | growth inhibition ([12]; at 33.0 µM): 68% | growth inhibition ([12]; at 100.0 µM): 94% (active) | growth inhibition ([13]; at 1.2 µM): 7% | growth inhibition ([13]; at 3.7 µM): 13% | growth inhibition ([13]; at 11.0 µM): 31% | growth inhibition ([13]; at 33.0 µM): 60% | growth inhibition ([13]; at 100.0 µM): 94% (active) | growth inhibition ([14]; at 1.2 µM): 10% | growth inhibition ([14]; at 3.7 µM): 23% | growth inhibition ([14]; at 11.0 µM): 49% | growth inhibition ([14]; at 33.0 µM): 85% (active) | growth inhibition ([14]; at 100.0 µM): 94% (active) | growth inhibition [15, 17]: -29% | growth inhibition [15, 18]: 25% | growth inhibition ([15]; at 50.0 µM): 68.3% | growth inhibition ([16]; at 1.2 µM): 11% | growth inhibition ([16]; at 3.7 µM): 32% | growth inhibition ([16]; at 11.0 µM): 54% | growth inhibition ([16]; at 33.0 µM): 66% | growth inhibition ([16]; at 100.0 µM): 91% (active)

COc1nc2c(c(=O)n1C)N=C(c1ccccc1)[C@H](C(CC(=O)c1ccccc1)c1ccccc1)C(c1ccccc1)N2 (stereo partly specified)
growth inhibition ([1]; at 1.2 µM): -2% | growth inhibition ([1]; at 3.7 µM): 13% | growth inhibition ([1]; at 11.0 µM): 34% | growth inhibition ([1]; at 33.0 µM): 31% | growth inhibition ([1]; at 100.0 µM): 60% | growth inhibition ([2]; at 1.2 µM): -27% | growth inhibition ([2]; at 3.7 µM): -20% | growth inhibition ([2]; at 11.0 µM): -19% | growth inhibition ([2]; at 33.0 µM): 6% | growth inhibition ([2]; at 100.0 µM): 46% | growth inhibition ([3]; at 1.2 µM): -16% | growth inhibition ([3]; at 3.7 µM): -30% | growth inhibition ([3]; at 11.0 µM): -46% | growth inhibition ([3]; at 33.0 µM): -17% | growth inhibition ([3]; at 100.0 µM): -35% | growth inhibition ([4]; at 1.2 µM): -53% | growth inhibition ([4]; at 3.7 µM): -38% | growth inhibition ([4]; at 11.0 µM): -9% | growth inhibition ([4]; at 33.0 µM): 34% | growth inhibition ([4]; at 100.0 µM): 60% | growth inhibition ([5]; at 1.2 µM): 6% | growth inhibition ([5]; at 3.7 µM): 3% | growth inhibition [5, 17]: 65% | growth inhibition ([5]; at 11.0 µM): 5% | growth inhibition ([5]; at 33.0 µM): 21% | growth inhibition [5, 18]: 94% (active) | growth inhibition ([5]; at 50.0 µM): 52.4% | growth inhibition ([5]; at 100.0 µM): 55% | growth inhibition ([6]; at 1.2 µM): -16% | growth inhibition ([6]; at 3.7 µM): -9% | growth inhibition [6, 17]: 13% | growth inhibition ([6]; at 11.0 µM): -8% | growth inhibition ([6]; at 33.0 µM): -4% | growth inhibition [6, 18]: 94% (active) | growth inhibition ([6]; at 50.0 µM): 61.5% | growth inhibition ([6]; at 100.0 µM): 34% | growth inhibition ([7]; at 1.2 µM): -1% | growth inhibition ([7]; at 3.7 µM): -10% | growth inhibition ([7]; at 11.0 µM): -1% | growth inhibition ([7]; at 33.0 µM): 31% | growth inhibition ([7]; at 100.0 µM): 57% | growth inhibition [8, 17]: -14% | growth inhibition [8, 18]: 35% | growth inhibition ([8]; at 50.0 µM): 53.7% | growth inhibition ([9]; at 1.2 µM): 10% | growth inhibition ([9]; at 3.7 µM): 1% | growth inhibition ([9]; at 11.0 µM): 4% | growth inhibition ([9]; at 33.0 µM): 13% | growth inhibition ([9]; at 100.0 µM): 43% | growth inhibition [10, 17]: 2% | growth inhibition [10, 18]: -15% | growth inhibition ([10]; at 50.0 µM): 7.8% | growth inhibition ([11]; at 1.2 µM): -11% | growth inhibition ([11]; at 3.7 µM): -34% | growth inhibition [11, 17]: 0% | growth inhibition ([11]; at 11.0 µM): 9% | growth inhibition ([11]; at 33.0 µM): 18% | growth inhibition [11, 18]: 23% | growth inhibition ([11]; at 50.0 µM): 36.4% | growth inhibition ([11]; at 100.0 µM): 41% | growth inhibition ([12]; at 1.2 µM): -8% | growth inhibition ([12]; at 3.7 µM): -8% | growth inhibition ([12]; at 11.0 µM): -7% | growth inhibition ([12]; at 33.0 µM): 22% | growth inhibition ([12]; at 100.0 µM): 46% | growth inhibition ([13]; at 1.2 µM): -53% | growth inhibition ([13]; at 3.7 µM): -38% | growth inhibition ([13]; at 11.0 µM): -9% | growth inhibition ([13]; at 33.0 µM): 34% | growth inhibition ([13]; at 100.0 µM): 60% | growth inhibition ([14]; at 1.2 µM): -9% | growth inhibition ([14]; at 3.7 µM): -10% | growth inhibition ([14]; at 11.0 µM): 23% | growth inhibition ([14]; at 33.0 µM): 40% | growth inhibition ([14]; at 100.0 µM): 71% (active) | growth inhibition [15, 17]: 14% | growth inhibition [15, 18]: 35% | growth inhibition ([15]; at 50.0 µM): 20.1%
